# Only some compounds are listed: those with a hit (about 7.5% of all), similar ones and a draw of the others.
# KinaseGlo FLuc: counter-screen: inhibitors of Kinase-Glo firefly luciferase | 0.28% of 200,000 active | Q27757 | Potency, µM (doses to about 38.3 µM), most hits filed as inhibitors | AID 1379 | Kinase-Glo luciferase, ATP luminescence, 8 min; note: nearly all actives have a fitted effect of over 60% in size
#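 Luminescence was the read-out, taken after 8-minute incubation at ambient temperature. Luciferase turned over luciferin with 10 uM ATP in imidazole pH 7.2 buffer containing KCl, MgCl2, Tween 20 and BSA.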
# Rab9 prom act: activates the Rab9 promoter; Huh7 Rab9 promoter-luciferase reporter, luminescence, 24 h; Potency, µM (series often up to 9.22 µM), actives largely listed as activators; 2.8% of 320,000 active; AID 485297; note: nearly all actives have a fitted effect of over 60% in size
#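 Stable Rab9-luc Huh7, 1500 cells/well, 2 h settle; cmpd in DMSO, 24 h, 37 °C/5% CO2; luciferase reagent 10 min RT; luminescence.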
# ELG1 genotoxic: induces genotoxicity in HEK293T cells with luciferase-tagged ELG1; HEK293T ELG1-luciferase reporter, luminescence, 16 h; Potency, µM (series often up to 46 µM), actives largely listed as activators; 1.3% of 330,000 active; AID 504466; note: nearly all actives have a fitted effect of over 60% in size
#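 Step 1: seed 2,000 HEK293T ELG1-luciferase cells per well. Step 2: add compound or DMSO, incubate 16 hr at 37 °C. Step 3: ONE-Glo, 30 min at room temperature, read luminescence.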
# FLuc modulator: inhibits or activates purified firefly luciferase, miR-21 counter-screen. Potency, µM (highest dose often 57.5 µM), actives largely listed as inhibitors. 6.9% of 360,000 active. purified FLuc, Km substrates, luminescence inhibition. P08659; note: nearly all actives have a fitted effect of over 55% in size
# Target sequence (P08659 whole entry, looked up): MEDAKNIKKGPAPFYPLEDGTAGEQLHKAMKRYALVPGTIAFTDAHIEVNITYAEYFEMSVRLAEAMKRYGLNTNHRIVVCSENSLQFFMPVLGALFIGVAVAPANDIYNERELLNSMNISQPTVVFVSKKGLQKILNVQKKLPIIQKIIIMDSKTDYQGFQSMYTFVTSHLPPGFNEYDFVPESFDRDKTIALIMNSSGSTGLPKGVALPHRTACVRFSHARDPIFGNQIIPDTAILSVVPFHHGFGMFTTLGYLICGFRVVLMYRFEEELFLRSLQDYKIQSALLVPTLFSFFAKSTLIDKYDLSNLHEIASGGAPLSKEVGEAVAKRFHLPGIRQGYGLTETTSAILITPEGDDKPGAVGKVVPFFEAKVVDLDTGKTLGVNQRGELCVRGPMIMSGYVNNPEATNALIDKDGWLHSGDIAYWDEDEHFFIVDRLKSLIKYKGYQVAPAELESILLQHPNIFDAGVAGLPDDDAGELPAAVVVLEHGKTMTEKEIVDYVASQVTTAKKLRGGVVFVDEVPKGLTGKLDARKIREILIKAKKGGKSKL
#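 Biochemical qHTS of compounds, final roughly 60 µM downward over six points, against 10 nM purified firefly luciferase using Km concentrations of substrates (10 uM D-luciferin, 10 uM ATP) in Tris acetate pH 7.5 buffer; luminescence output.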
# NPC1 prom act: activates the NPC1 promoter | Huh7 NPC1 promoter luciferase reporter, 24 h | Potency, µM (series often up to 9.22 µM), hits mostly activators | 2.4% of 320,000 active; note: nearly all actives have a fitted effect of over 60% in size
#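 Stable NPC1-promoter luciferase Huh7 line; cpd (DMSO) 24 h, 37 °C, 5% CO2; Amplite luciferase reagent 10 min RT; luminescence readout. qHTS format.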
# SMN2 splice up: enhancers of SMN2 splice variant expression. HEK293 SMN2-luciferase splicing reporter, luminescence, 30-36 h. 2.8% of 210,000 active. Potency, µM (titrated, usually from 46.1 µM), usual class: activators. AID 1458; note: nearly all actives have a fitted effect of over 55% in size
#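 HEK293 cells carry an SMN2 […]–luciferase reporter in which exon 7 inclusion puts luciferase in frame. Cells were plated 10-12 h before compound addition, then incubated 30-36 h at 37C. ONE-Glo luminescence was read; sodium butyrate at 4.5 mM final served as control.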
# Numbers stand for hits; . = inactive; ? = inconclusive; / = no result given; [ ] = another dose, or the depositor's remark. Calls come from the whole dose curve; as a rule, active = well fitted curve in the direction sought with a large enough effect; inconclusive = small, poorly fitted or top-dose-only effect, or another doubt; inactive = no such curve, though single readings can be large; an effect the other way counts as inactive or inconclusive.
SMILES,KinaseGlo FLuc,Rab9 prom act,ELG1 genotoxic,FLuc modulator,NPC1 prom act,SMN2 splice up
Cc1cccc(NC(=O)CNC(=O)COc2cccnc2[N+](=O)[O-])c1C,/,.,.,/,.,/
COc1ccc(/C=N/NC(=O)c2ccc3nc[nH]c3c2)cc1OC,/,.,.,?,.,/
c1ccc(Oc2cc(-c3ccccc3)ncn2)cc1,.,?,?,15.1µM,?,?
Oc1ccccc1/C=N/NC(=S)NC1CC2C=CC1C2 (stereo not drawn),/,?,?,13µM,?,/
C=CCn1c(=O)c(C(=O)NC(C)c2ccccc2)c(O)c2ccccc21 (stereo not drawn),/,.,.,.,.,/
O=C(NCC1CCCO1)c1ccc(Cl)c(S(=O)(=O)N2CCCCC2)c1 (stereo not drawn),/,.,.,.,.,/
COc1ccccc1Nc1nc(-c2sc(NC(=O)c3ccccc3)nc2C)cs1,.,.,.,21.3µM,.,.
COc1ccc(CNC(=O)C(=O)NCC2OCCCN2S(=O)(=O)c2cccs2)cc1 (stereo not drawn),/,.,.,.,.,/
Cc1cc(=O)n(Cc2cccc(Cl)c2)c2c1c(C)nn2C,/,/,/,.,/,/
COc1ccc(OC)c(NC(=O)Cc2c(C(=O)O)n(C)c3ccc(C)cc23)c1,/,/,/,?,/,.
Cc1scc(C(=O)N/N=C/c2ccc(OC(C)C)cc2)c1C,.,?,?,6.75µM,.,?
COc1ccc(NC(=O)c2ocnc2C)cc1OC,.,.,.,.,.,.
C[N@@+]1(CC[N@@+]2(C)CCC[C@H]2c2cccnc2)CCC[C@@H]1c1cccnc1,.[7.66 µM],/,/,/,/,.[9.22 µM]
CC(C)Sc1nc(SCC(=O)NCc2ccco2)c2c3c(sc2n1)COC(C)(C)C3,.,.,?,9.5µM,.,.
COc1cccc(/C=C2/C(=O)NN(c3ccc(C)c(C)c3)C2=O)c1,/,.,.,?,.,/
CCOc1ccc(C2C(C(N)=O)=C(C)Nc3nc(SCc4ccccc4)nn32)cc1 (stereo not drawn),/,/,/,.,/,.
Cc1ccc2cc(/C=N/NC(=O)[C@H](C)NC(=O)OC(C)(C)C)c(Cl)nc2c1,.,.,.,.,.,.
O=C(Nc1ccc(F)cc1)c1ccc2nsnc2c1,/,?,.,13.5µM,?,/
CC(C)NC(=O)c1cc2ccccc2o1,.,.,.,.,.,.
O=C(COc1ccc(Cl)cc1Cl)NNC(=O)c1cccnc1,/,.,.,5.4µM,.,/
Cc1cc(C(=O)NCCc2ccccc2)ccc1[N+](=O)[O-],.,3.98µM,?,13.5µM,2.24µM,11.2µM
Cn1c(-c2ccccc2)c(/C=N/NC(=O)c2cccnc2)c2ccccc21,.,.,.,5.4µM,.,?
CCC(C(=O)Nc1ccc(C(=O)O)cc1NC(=O)C(CC)c1ccccc1)c1ccccc1 (stereo not drawn),/,.,.,.,.,/
Cc1c(Cl)cccc1NC(=O)NN1CCN(C)CC1,/,.,.,.,.,/
N#Cc1nc(-c2cccs2)oc1NCC1CCCO1 (stereo not drawn),.,.,.,.,.,.
SMILES,KinaseGlo FLuc,Rab9 prom act,ELG1 genotoxic,FLuc modulator,NPC1 prom act,SMN2 splice up
O=C1NC(=S)N/C1=C/c1cccc([N+](=O)[O-])c1,.,.,.,.,.,.
CCCc1cc(=O)n2[nH]c(-c3ccccc3)cc2n1,.,2.8µM,?,17µM,4µM,11µM
COc1ccc2nc(NC(=O)CN3C(=O)NC4(CCCCC4)C3=O)sc2c1,/,.,.,15µM,.,/
CN(C)c1ccc(N=C/C=C2/N(C)c3ccccc3C2(C)C)cc1,.,.,.,15µM,.,.
O=C(Nc1ccc(Nc2ccccc2)cc1)Nc1ccccc1Cl,/,?,?,11µM,?,/
COc1ccccc1NC1=C(C)C(=O)CC1,.,.,20.6µM,.,.,17.8µM
Cc1ccc(NC(=O)CCNC(=O)c2ccccc2Cl)nc1,/,.,.,.,.,/
COc1cccc(-c2nnc(-c3ccc(C(F)(F)F)cc3)o2)c1,.,?,?,?,?,22.4µM
CCC(=O)Nc1ccc(C(=O)Nc2cccc(C)n2)cc1,.,2.51µM,?,16.9µM,3.55µM,/
CCCn1c(=O)c2[nH]c(-c3ccc(S(=O)(=O)O)cc3)nc2n(CCC)c1=O,.,.,.,.,.,.
N#Cc1ccccc1S(=O)(=O)N1CCCC(c2nc3c(nnn3Cc3cccc(Cl)c3)c(=O)[nH]2)C1 (stereo not drawn),/,/,/,.,/,.
COc1cccc2c1-c1c(C(=O)O)cccc1C2=O,/,.,.,.,.,/
COc1ccc(/C=C/C(=O)NC2CC3CCC2C3)cc1 (stereo not drawn),/,.,?,17µM,.,/
Cc1ccc(CN=c2c([N+](=O)[O-])nn(-c3ccc4c(c3)OCCO4)n2O)cc1,.,?,?,12µM,?,/
O=C(CSc1nnc2n1CCCCC2)Nc1ccc(N2CCOCC2)cc1,/,.,.,17µM,.,/
CCCc1ccc(OC(=O)c2ccc(O)cc2Cl)cc1,.,1µM,?,2.4µM,2µM,?
CN(C)/C=N/c1cnc(C(=O)c2ccc(Cl)cc2)n1C,.,1.8µM,6.3µM,11µM,1.8µM,11µM
CC(=O)c1cc2c(cc1NC(=O)CSc1nc3ccccc3o1)OCO2,.,?,10.3µM,.,.,?
Cc1cc(NC(=O)c2ccccc2)sc1C,11µM,/,/,3.4µM,/,11µM
COc1ccc(C(=O)CSc2ccc(-c3ccco3)nn2)cc1,.,.,.,?,.,.
COCC(=O)N1CCC2(CC1)CN(C(=O)Nc1cccc(C#N)c1)C2,.,/,/,/,/,.
O=C(Nc1ccccc1Cl)c1ccc2nc(N3CCOCC3)sc2c1,/,?,.,.,?,/
CN(c1ccc(O)cc1)S(=O)(=O)c1ccc2ccccc2c1,/,3.98µM,?,19µM,?,/
Cc1oc(C(=O)O)cc1COc1ccc2c3c(c(=O)oc2c1C)CCCC3,.,.,.,.,.,.
CCc1cccc(CC)c1NC(=O)C(CC)n1nc(C)n2c(cc3cc(C)ccc32)c1=O (stereo not drawn),/,/,/,.,/,.
SMILES,KinaseGlo FLuc,Rab9 prom act,ELG1 genotoxic,FLuc modulator,NPC1 prom act,SMN2 splice up
COc1ccccc1CNC(=O)COC(=O)c1ccc(-n2cnnn2)cc1,/,.,.,.,.,/
CCCn1nc(NC(=O)c2cccs2)c2cc3cc(C)ccc3nc21,/,.,.,6.7µM,.,/
Nc1cccc(-c2ccc(CO)o2)c1,.,.,.,17µM,.,/
Cc1cc(OCc2cc(C(=O)N(C)C3CCOCC3)no2)cc(C)c1Cl,/,4µM,.,21µM,3.5µM,/
CCOc1ccc(Br)cc1C(=O)N/N=C/c1c[nH]c2ccccc12,/,.,.,.,.,/
O=C(CC1C(=O)NCCN1Cc1cccc(F)c1)NCCCCCN1CCOCC1 (stereo not drawn),/,.,.,.,.,/
CC1=NN(C(N)=S)C(=O)C1N=Nc1ccccc1 (stereo not drawn),.,.,?,24µM,.,.
COc1ccc(S(=O)(=O)NCCc2cn3nc(C)c(C)nc3n2)cc1F,/,.,.,.,.,/
Cc1cc(C(=O)N/N=C/c2ccc3c(c2)OCO3)c(C)o1,13µM,3.2µM,?,6µM,?,/
